Here are results for eleven substances from ChEMBL document CHEMBL1201862, “PubChem BioAssay data set” (2004).

In all, about 57,000 sequences went through this assay and about 3,700 (6.5%) were called active. No stated cut-off is given here; in the data, active = GI50 up to about 1.1 µM and inactive = higher. Not all results are given here. Measured potencies and affinities stand elsewhere.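 How tested: cells in 96-well plates exposed to compound for 48 hours at five concentrations. Abbreviation: GI50, concentration required for 50% inhibition of growth.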

The experiment relates to IGROV-1. Put plainly: NCI tumour cell line growth inhibition, 48 h.
“[Bis(aminomethyl)pentamethylenesilane]dichloropaltinum(II), CHEMBL2146202” showed a GI50 of 41.9 µM.
“[Bis(aminomethyl)pentamethylenesilane]tetrachloropaltinum(IV), CHEMBL2146204” displayed a GI50 of 10.5 µM.
Take CISPLATIN, CHEMBL11359: the GI50 came to 2.02 µM.
Turning to “mu-(1,7-nanodiamine-N,N')bis-(cis-aminedichloroplatimum (II)), CHEMBL2146215”, the GI50 was 29 µM.
In turn, “[Bis(aminomethyl)tetramethylenesilane]dichloropaltinum(II), CHEMBL2146205” came in with a GI50 of 36.8 µM.
“[Bis(aminomethyl)dimethylsilane]dichloroplatinum (II), CHEMBL2146201” yielded a GI50 of over 100 µM.
For “[Bis(aminomethyl)diethylsilane]tetrachloroplatinum(IV), CHEMBL2146203” the value was 15.5 µM; for “[Bis(aminomethyl)ethylmethylsilane]tetrachloroplatinum(IV), CHEMBL2146192”, 16 µM.
As for “cis-Bis[[(trimethylsilyl)methyl]amino]tetrachloroplatinum(IV), CHEMBL2146191”, the figure is 15.4 µM.
As for “[Bis(aminomethyl)dimethylsilane]tetrachloroplatinum(IV), CHEMBL2146190”, the GI50 turned out to be 15.4 µM.
Substance “[Bis(aminomethyl)tetramethylenesilane]tetrachloropaltinum(IV), CHEMBL2146189” gave a GI50 of 6.1 µM.
